Data published in ChEMBL document CHEMBL1157539, “Thousands of chemical starting points for antimalarial lead identification” (Nature, 2010).
Values joined by “and” are separate entries in the source; they are usually repeats but may differ in a detail not shown here. Identical values can stand only once.

Columns and labels:
Assay type in all cases: functional
Plasmodium falciparum [1] = test: GSK_TCMDC: Inhibition of Plasmodium falciparum 3D7 in whole red blood cells, using parasite LDH activity as an index of growth. Test compounds present at 2uM
Plasmodium falciparum [2] = test: GSK_TCMDC: Inhibition of Plasmodium falciparum Dd2 in whole red blood cells, using parasite LDH activity as an index of growth. Test compounds present at 2uM
HepG2 = test: GSK_TCMDC: Percent inhibition of human HepG2 cell line. Test compounds present at 10uM.

Row | SMILES | Inhibition (Plasmodium falciparum [1]) | Inhibition (Plasmodium falciparum [2]) | Inhibition (HepG2)
1 | FC(F)(F)c1ccc(NC(=S)NC2CCC(CN3CCC(c4c[nH]c5ccccc45)CC3)CC2)cc1 (stereo not given) | 100% | 100% and 99% | 65% and 92%
2 | Cc1cc(O)cc2c(C3CCN(CC4CCN(C(=O)/C=C/c5ccc(Cl)c(Cl)c5)CC4)CC3)c[nH]c12 | 100% | 100% | 33%
3 | CNCC(O)c1cc(Cl)c(Cl)cc1C.Cl (stereo not given) | 98% | 88% | 0%
4 | Cc1ccc(CC(C)NCC(O)c2cccc(C#N)c2)cc1 (stereo not given) | 94% | 86% | 2%
5 | Clc1ccc2nccc(N3CCC(CN4CCC(c5c[nH]c6ccccc56)CC4)CC3)c2c1.O=C(O)C(F)(F)F | 100% | 81% | 46%
6 | C#CCN1CCC2=C(C1)c1c(O)cc(C(C)C(C)CCc3ccc(F)cc3)cc1OC2(C)C (stereo not given) | 100% | 99% | 10%
7 | CC(Cc1ccc(SC(C)C)cc1)NCC(O)c1cccc(Cl)c1.Cl (stereo not given) | 99% | 97% | 5%
8 | O=C(NC1CCC(CN2CCC(c3c[nH]c4ccccc34)CC2)CC1)c1cc2ccccc2o1 (stereo not given) | 94% | 14% | 34%
9 | CC(=O)Nc1ccc(OCCN(CC(C)C)c2ccc(C#N)c(C(F)(F)F)c2)c(Cl)c1 | 94% | 94% | 13%
10 | CNC(=O)c1ccc2[nH]cc(C3CCN(CC4CCC(NC(=O)/C=C/c5ccc(Cl)c(Cl)c5)CC4)CC3)c2c1 (stereo not given) | 100% | 90% | 0%
11 | CCCCCCCN1C2CCC1CC(CCOc1ccnc3ccc(OC)cc13)C2 (stereo not given) | 98% | 88% | 23%
12 | COc1cccc(C2(NC[C@@H](O)[C@H](Cc3ccccc3)NC(=O)c3ccccc3)CCCCC2)c1 | 97% | 67% | 14%
13 | CC[C@H]1CN2CC[C@H]1C[C@H]2[C@H](O)c1cc(-c2ccc(OC(F)(F)F)cc2)nc2ccc(OC)cc12.Cl | 98% | 99% | 24%
14 | Cc1[nH]c2ccccc2c1C1=CCN(CC2CC2C(=O)c2ccccc2)CC1 (stereo not given) | 95% | 88% | 18%
15 | Cl.N#Cc1c(F)cc(N2CCC(NCC[C@H](N)Cc3ccc(F)c(F)c3)CC2)cc1F | 100% | 26% | 70%
16 | COc1cc(NCCCNC(=O)c2cn(Cc3ccccc3)c3ccccc23)nc2ccccc12 | 100% | 66% | 13%
17 | CC(C)C[C@H](Nc1ccc(C#N)c2ccccc12)C(=O)N[C@@H]1CCCc2ccccc21.O=C(O)C(F)(F)F | 99% | 100% | 38%

Row | SMILES | Inhibition (Plasmodium falciparum [1]) | Inhibition (Plasmodium falciparum [2]) | Inhibition (HepG2)
18 | CC[C@H]1CN2CC[C@@H]1C[C@H]2[C@H](O)c1cc(-c2c(C)noc2C)nc2ccc(OC)cc12.Cl | 100% | 98% | 4%
19 | CN1CC=C(c2c[nH]c3ccc(OCc4ccccc4)cc23)CC1 | 95% | 97% | 0%
20 | O=c1c2ccccc2nc(/C=C/c2ccc([N+](=O)[O-])cc2)n1-c1ccccn1 | 98% | 96% | 5%
21 | CN(c1cc(NC(=O)c2ccccc2)ccn1)C1CCN(Cc2cccc(F)c2)CC1.O=C(O)C(F)(F)F | 92% | 94% | 0%
22 | COC(=O)c1ccc(CC(C)NCC(O)c2cccc(Cl)c2Cl)cc1.Cl (stereo not given) | 98% | 98% | 0%
23 | CC(Cc1ccc(S(=O)(=O)N(C(C)C)C(C)C)cc1)NCC(O)c1cccc(C(F)(F)F)c1.Cl (stereo not given) | 96% | 93% | 21%
24 | Cc1ccc(/C=C/C(=O)NC2CCC(CN3CCC(c4c[nH]c5ccccc45)CC3)CC2)cc1C (stereo not given) | 100% | 71% and 91% | 23% and 38%
25 | CC[C@H]1CN2CC[C@H]1C[C@H]2[C@H](O)c1cc(-c2ccccc2F)nc2ccc(OC)cc12.Cl | 99% | 98% | 13%
26 | Oc1ccccc1CNCC(O)c1cccc(C(F)(F)F)c1 (stereo not given) | 100% | 97% | 1%
27 | O=C(NC1CCC(CN2CCC(c3c[nH]c4ccccc34)CC2)CC1)C1(O)c2ccccc2-c2ccccc21 (stereo not given) | 85% | 46% | 22%
28 | C=CC12CCN(CC1)C(C(O)c1ccnc3ccc(OC)cc13)C2 (stereo not given) | – | 72% | 0%
29 | O=C(C=Cc1cccc(Cl)c1Cl)NC1CCC(CN2CCC(c3c[nH]c4ccccc34)CC2)CC1 (stereo not given) | 83% and 100% | – | 40% and 33%
30 | CCC1(C)CC(CCNCc2ccccc2O)(c2ccc(F)cc2)CCO1 (stereo not given) | 98% | 32% | 20%
31 | CC[C@H]1CN2CC[C@H]1C[C@H]2[C@H](O)c1cc(N2CCCC(CO)C2)nc2ccc(OC)cc12 (stereo not given in full) | 100% | 99% | 11%
32 | CC[C@H]1CN2CCc3cc(OC)c(OC)cc3[C@@H]2C[C@@H]1C[C@H]1NCCc2c1cc(OC)c(O)c2Cl | 100% | 100% | 51%
33 | Cc1cccc(C(=O)Nc2ccnc(N(C)C3CCN(CC(C)C)CC3)c2)c1.O=C(O)C(F)(F)F | 95% | 6% | 10%
34 | COC(C(=O)OCCC1CCCN1C)(c1ccccc1)c1ccccc1 (stereo not given) | 98% | 9% | 6%
